# Test results published in PubChem BioAssay (NCI).
# This is part of a sample that, as a whole, favours compounds with a hit. Of some 83,000 tested, about 20% had one in any assay.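 Each cell line was grown in a 96-well plate and treated with one concentration of compound for 48 hours. Values below 10 were considered active.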 Unmarked numbers belong to inactive results. Activity calls are given as the source filed them.
# System: MDA-MB-468 breast
# Assay: NCI-60 one-dose screen, 48 h (100 = growth as untreated, 0 = no growth, -100 = all killed)
# Settings: 10 µM unless noted
row,SMILES,growth
1,Oc1ccccc1/C=N\NC(=S)Nc1ccc(F)cc1,2.61% (active)
2,COc1ccc(C(=O)/C=C/Nc2cc(-c3ccccc3)nn2-c2ccccc2)cc1,70.4%
3,CC(=O)ON=C1C=CC(=C(C#N)c2ccccc2)C=C1,19%
4,OCCNc1ccccc1,99.4%
5,C=C1C(=O)O[C@H]2[C@H]1CC/C(COC(=O)/C=C\C(=O)NCc1ccc(Cn3c(=O)sn(-c4ccc(C#N)cc4)c3=O)cc1)=C\CC[C@@]1(C)O[C@@H]21,-87.6% (active)
6,COc1ccc(C(=O)c2cc3c(N)c(C(=O)Nc4cccc(Cl)c4)sc3nc2C)cc1,10.5%
7,Cc1cc(O)c(C(C)C)cc1Cl,114%
8,CC/C(=C(/c1ccc(O)cc1)c1ccc(OCCN2CCCCCC2)cc1)c1ccc(Cl)cc1,38.6%
9,COc1ccc(Br)c2c1C(=O)CC2,107%
10,COc1ccc(C2(Cl)c3ccccc3N(c3ccccc3)c3ccccc32)cc1,-32.7% (active)
11,COc1ccc(NC(=O)Nc2ccccc2CNc2nc(Nc3ccc(OCCN4CCCC4)cc3)ncc2Cl)cc1,-43.5% (active)
12,Cc1ncc(C(=O)Nc2ccc(CN3CCN(C)CC3)c(C(F)(F)F)c2)cc1C#Cc1cnc(N)cc1C#N,68.2%
13,COc1ccc(C(=S)c2cc(OC)c(OC)c(OC)c2)cc1OC(=O)CCl,47.5%
14,COc1cc(-c2nc(SCc3ccc(C)cc3)[nH]c(=O)c2C#N)ccc1OCc1ccccc1,87.3%
15,CC1(C)/C(=C\CO)C2CCC1C2 (stereo not given),101%
16,O=[N+]([O-])c1ccc(N=Nc2cc(S(=O)(=O)O)c3cccc(S(=O)(=O)O)c3c2O)cc1,118%
17,Oc1c(Cl)cc(Cl)c2ccc(Cn3cc(-c4cccc(C(F)(F)F)c4)nn3)nc12,56.4%
18,CC1=C2[C@@H](CC1)[C@]1(C)O[C@@](C(C)C)(C[C@H]1OC(=O)CO)[C@H]2OC(=O)C1CC1c1ccccc1 (stereo not given in full),93.3%
19,Cc1cc(F)cc(NS(=O)(=O)c2ccc(-c3cnc(C4CC4)o3)cc2)c1,-1.16% (active)
20,C=CCn1c(SCC(=O)Nc2ccc(C(=O)/C=C/c3ccc(Cl)cc3)cc2)nnc1-c1ccc(Br)cc1,79.1%

row,SMILES,growth
1,Cc1ccc(C)c(S(=O)(=O)NC2c3ccccc3Oc3ccccc32)c1,85%
2,Cc1onc2c(-c3ccccc3)n[nH]c(=O)c12,98.3%
3,CCOC(=O)/C(C#N)=C(/C)C1CC1,98.3%
4,Cc1nc(Nc2n[nH]c3c2CN(C(=O)N[C@H](CN(C)C)c2ccccc2)C3(C)C)c2sccc2n1,-44.3% (active)
5,CCc1ccc(Oc2c(-c3ccc(OCCc4cccc(C(F)(F)F)c4)cc3O)n[nH]c2C(F)(F)F)cc1,22.5%
6,O=c1[nH]c(N2CCOCC2)nc2scc(-c3ccccc3)c12,86.2%
7,N#C/C=C(\c1ccc([N+](=O)[O-])cc1)n1nnc2cc(Cl)c(Cl)cc21,-47.4% (active)
8,O=S(=O)(NCCNc1nccc(-c2c(-c3cccc(O)c3)nc3occn23)n1)c1ccc(Cl)cc1,97.9%
9,C=C1C(=O)O[C@H]2[C@H]1CC/C(Cn1cc(-c3cc(C)c(C)cc3C)nn1)=C\CC[C@@]1(C)O[C@@H]21,-75.6% (active)
10,CCN1C[C@@H](C)n2c(c(O)c3c(=O)n(Cc4ccc(F)c(Cl)c4)nc(C(=O)NC)c32)C1=O,45%
11,O=C(N/N=C/[C@@H](O)[C@H](O)[C@H](O)CO)c1ccc(NC(=O)c2cccnc2)cc1,101%
12,Cc1ccc(O)c(Cc2ccccc2)c1,101%
13,C=CC(=O)N1CCC=C(c2cc3c(N[C@H](C)c4ccccc4)ncnc3[nH]2)C1,9.58% (active)
14,N#Cc1c(-c2ccc(Cl)cc2)nc(N=Nc2c(O)[nH]c3ccc(Cl)cc23)nc1N1CCOCC1,90.8%
15,Fc1cc(F)cc(C(c2c[nH]c3ccccc23)c2c[nH]c3ccccc23)c1,111%
16,COc1ccc(-n2c(SCC(=O)Nc3ccc(-c4nc5ccccc5[nH]4)cc3)nc3ccccc3c2=O)cc1,-88.2% (active)
17,COc1cc2ccnc(C=O)c2cc1OC,82.5%
18,O=C(O)c1c[nH]c2ccccc2c1=O,114%
19,O=C(NO)c1ccc(-n2nc(-c3ccccc3)c3ccccc32)cc1,52.9%
20,Br/C(=N\Nc1nn[nH]n1)c1ccccc1,104%
